Results: PubChem BioAssay (Tox21)
Values joined by “and” are separate entries in the source; they are usually repeats but may differ in a detail not shown here. Equal values may be shown once. Results filed as inconclusive are left out. Active and inactive are the calls of the source. Unless noted, calls come from the whole dose curve; as a rule, active = well fitted curve in the direction sought with a large enough effect in the repeat runs; inconclusive = weak or mixed curves; inactive = no such curve, though single readings can be large; an effect the other way counts as inactive or inconclusive. Positions of bridges follow the written chain, without caps; N, C: chain ends. Non-standard residues stand in square brackets, D forms with d. Residues, ends and D or L forms follow the SMILES beside them. *: point of attachment. X1 = CC[C@@H](C)[C@@H](N)C1=N[C@H](C(=O)*)CS1; d(aIle) = CC[C@H](C)[C@@H](N)C(=O)O; dOrn = NCCC[C@@H](N)C(=O)O

Key:
[1] = qHTS assay for identifying genotoxic compounds that show differential cytotoxicity against isogenic chicken DT40 cell lines with known DNA damage response pathways - wild type cell line (AID 743012); conditions: DT40 wild type chicken cells viability, CellTiter-Glo, 40 h; series mostly up to 68.4 µM; note: nearly all actives have a fitted effect of over 60% in size; note: potency is the fitted concentration of half-maximal effect
Summary of the method: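 Using parental DT40 (300 cells/well), compounds delivered in DMSO incubate 40 h at 37 C/5% CO2. CellTiter-Glo reagent then stands 30 min at room temperature, and luminescence gives cell viability.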

[2] = qHTS assay for identifying genotoxic compounds that show differential cytotoxicity against isogenic chicken DT40 cell lines with known DNA damage response pathways - Rev3 mutant cell line (AID 743014); conditions: chicken DT40 Rev3-/- viability, CellTiter-Glo, 40 h; series mostly up to 68.4 µM; note: nearly all actives have a fitted effect of over 55% in size; note: potency is the fitted concentration of half-maximal effect
[3] = qHTS assay for identifying genotoxic compounds that show differential cytotoxicity against isogenic chicken DT40 cell lines with known DNA damage response pathways - Rad54/Ku70 mutant cell line (AID 743015); conditions: DT40 Rad54/Ku70 mutant viability, CellTiter-Glo, 40 h; series mostly up to 66.8 µM; note: nearly all actives have a fitted effect of over 60% in size; note: potency is the fitted concentration of half-maximal effect
[4] = qHTS assay to identify small molecule antagonists of the androgen receptor (AR) signaling pathway - cell viability counter screen (AID 743033; note: nearly all actives have a fitted effect of over 45% in size; note: potency is the fitted concentration of half-maximal effect); conditions: AR-bla HEK293 viability, CellTiter-Glo luminescence, 16 h; series mostly up to 58.5 µM
[5] = qHTS assay to identify small molecule antagonists of the androgen receptor (AR) signaling pathway using the MDA cell line - cell viability counter screen (AID 743041; note: nearly all actives have a fitted effect of over 45% in size; note: potency is the fitted concentration of half-maximal effect); conditions: MDA-kb2 viability, CellTiter-Fluor, 16 h, cells co-treated with R1881 androgen agonist; series mostly up to 70.3 µM
Summary of the method: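 MDA-kb2 AR-luc human breast carcinoma cells (MMTV-luciferase, AR/GR responsive) were treated with compounds plus R1881 agonist for 16 h at 37 °C. Viability was read as CellTiter-Fluor fluorescence in the same wells as the reporter assay.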

[6] = qHTS assay to identify small molecule antagonists of the glucocorticoid receptor (GR) signaling pathway - cell viability counter screen (AID 720693); conditions: GR-bla HeLa viability, CellTiter-Glo luminescence, 18 h, with 5 nM dexamethasone present; series mostly up to 58.5 µM; note: nearly all actives have a fitted effect of over 55% in size
[7] = target: Androgen receptor (Homo sapiens) (UniProt P10275); assay: qHTS assay to identify small molecule antagonists of the androgen receptor (AR) signaling pathway (AID 743035; active = well fitted inhibition curve with a large enough effect in the signal ratio in the repeat runs, not every such curve was filed as active; the % refers to the signal ratio; note: potency is the fitted concentration of half-maximal effect); conditions: HEK293 AR-UAS-bla, R1881-stimulated, beta-lactamase FRET, 16 h; series mostly up to 58.5 µM
Chain of Androgen receptor (Homo sapiens) (P10275 whole entry, looked up): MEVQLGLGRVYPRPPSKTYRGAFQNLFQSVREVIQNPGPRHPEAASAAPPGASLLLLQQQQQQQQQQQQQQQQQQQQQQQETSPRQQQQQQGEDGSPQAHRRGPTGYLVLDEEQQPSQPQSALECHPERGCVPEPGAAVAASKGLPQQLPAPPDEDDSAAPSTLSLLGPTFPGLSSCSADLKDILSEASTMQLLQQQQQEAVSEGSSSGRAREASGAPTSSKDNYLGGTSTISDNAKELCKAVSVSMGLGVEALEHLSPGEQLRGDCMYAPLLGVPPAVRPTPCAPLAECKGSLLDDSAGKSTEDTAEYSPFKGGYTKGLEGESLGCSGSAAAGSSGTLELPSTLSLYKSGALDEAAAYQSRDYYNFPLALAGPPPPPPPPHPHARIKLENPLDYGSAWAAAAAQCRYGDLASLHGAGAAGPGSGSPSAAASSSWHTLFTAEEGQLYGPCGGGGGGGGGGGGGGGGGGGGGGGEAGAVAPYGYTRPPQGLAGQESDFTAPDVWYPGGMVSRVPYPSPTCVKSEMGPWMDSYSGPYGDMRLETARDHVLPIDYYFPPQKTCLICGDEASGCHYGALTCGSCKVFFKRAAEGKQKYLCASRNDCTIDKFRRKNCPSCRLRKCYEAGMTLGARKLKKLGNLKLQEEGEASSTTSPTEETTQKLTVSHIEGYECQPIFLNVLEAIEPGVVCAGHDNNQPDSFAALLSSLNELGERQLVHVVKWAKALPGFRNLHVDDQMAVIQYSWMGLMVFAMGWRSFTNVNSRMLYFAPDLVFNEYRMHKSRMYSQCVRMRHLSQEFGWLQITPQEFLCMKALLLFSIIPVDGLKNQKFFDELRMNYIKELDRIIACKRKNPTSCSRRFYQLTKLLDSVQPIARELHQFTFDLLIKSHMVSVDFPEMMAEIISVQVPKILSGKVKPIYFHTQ
Summary of the method: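 Using qHTS, AR-UAS-bla GripTite HEK293 cells received compound, then R1881, and were cultured 16 h at 37C/5% CO2 before a 2 h room-temperature LiveBLAzer B/G FRET substrate step and fluorescence measurement.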

[8] = target: Androgen receptor (Homo sapiens) (UniProt P10275); assay: qHTS assay to identify small molecule agonists of the androgen receptor (AR) signaling pathway using the MDA cell line (AID 743040; note: nearly all actives have a fitted effect of over 20% in size); conditions: MDA-kb2 AR-luc cells, MMTV luciferase, 16 h; series mostly up to 70.3 µM
Summary of the method: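 MDA-kb2 breast carcinoma cells stably carrying an MMTV-driven luciferase reporter (AR- and GR-responsive) were seeded and held 5 h at 37C, 0% CO2, then exposed to compounds in DMSO for 16 h. Luminescence was read 30 min after ONE-Glo addition.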

[9] = target: Androgen receptor (Homo sapiens) (UniProt P10275); assay: qHTS assay to identify small molecule antagonists of the androgen receptor (AR) signaling pathway using the MDA cell line (AID 743042; note: potency is the fitted concentration of half-maximal effect; nearly all actives have a fitted effect of over 55% in size); conditions: MDA-kb2 AR-luc, MMTV luciferase, R1881 antagonist, 16 h; series mostly up to 70.3 µM
Summary of the method: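 MDA-kb2 cells (human breast carcinoma, stably carrying an MMTV-luciferase reporter responsive to AR and GR) were plated at 3,000 cells/well and preincubated 5 hr at 37C, then given compound plus R1881 agonist for 16 h. ONE-Glo luminescence was read.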

Measured: Potency

COc1cccc(-c2ccc(/C=C\CN3CCCCCC3)cc2Cl)c1
active: [1] 3.05 µM | [2] 0.483 µM | [3] 2.16 µM

NC[C@H]1O[C@H](O[C@H]2[C@H](O)[C@@H](O[C@H]3O[C@H](CO)[C@@H](O)[C@H](N)[C@H]3O)[C@H](N)C[C@@H]2N)[C@H](N)C[C@@H]1O
inactive: [1] | [2] | [3] | [4] | [5]

CO/N=C(\C(=O)N[C@@H]1C(=O)N2C(C(=O)O)=C(COC(C)=O)CS[C@H]12)c1csc(N)n1 (stereo in doubt)
inactive: [1] | [2] | [3] | [4] | [5]

CCN(CC)C(=O)c1cccnc1
inactive: [1] | [2] | [3] | [4] | [5]

CC(C)(O/N=C(\C(=O)N[C@@H]1C(=O)N2C(C(=O)[O-])=C(C[n+]3ccccc3)CS[C@H]12)c1csc(N)n1)C(=O)O
inactive: [1] | [2] | [3] | [4] | [5]

Cc1cc(Br)ccc1NC(=O)CCl
active: [1] 5.45 µM | [2] 5.45 µM | [3] 1.54 µM | [4] 24.5 µM | [5] 48.6 µM

CN1C(C(=O)Nc2ccccn2)C(=O)c2sc(Cl)cc2S1(=O)=O (stereo unspecified)
inactive: [6] | [3] | [5]

CC(C)[N+]1(C)[C@@H]2CC[C@H]1CC(OC(=O)C(CO)c1ccccc1)C2 (stereo partly specified)
inactive: [6] | [4] | [5]

CCCCC/C=C\C=C\C(=O)OCC
active: [1] 12.7 µM | [2] 16 µM | [3] 12.7 µM

Clc1nc(C(Cl)(Cl)Cl)c(Cl)c(Cl)c1Cl
active: [1] 21.7 µM | [2] 19.3 µM | [3] 27.3 µM

Cc1c(N)nc([C@H](CC(N)=O)NC[C@H](N)C(N)=O)nc1C(=O)N[C@H](C(=O)N[C@H](C)[C@@H](O)[C@H](C)C(=O)N[C@H](C(=O)NCCc1nc(-c2nc(C(=O)NCCCCN=C(N)N)cs2)cs1)[C@@H](C)O)[C@@H](O[C@@H]1O[C@@H](CO)[C@@H](O)[C@H](O)[C@@H]1O[C@H]1O[C@H](CO)[C@@H](O)[C@H](OC(N)=O)[C@@H]1O)c1cnc[nH]1
inactive: [4] | [5]
active: [1] 4.22 µM and 1.5 µM | [2] 1.33 µM | [3] 211 nM and 37.6 nM

CC[C@@H](C)[C@@H](N)C1=N[C@H](C(=O)N[C@@H](CC(C)C)C(=O)N[C@@H](CCC(=O)O)C(=O)N[C@@H](C(=O)N[C@@H]2CCCCNC(=O)[C@@H](CC(N)=O)NC(=O)[C@@H](CC(=O)O)NC(=O)[C@@H](Cc3cnc[nH]3)NC(=O)[C@@H](Cc3ccccc3)NC(=O)[C@@H]([C@H](C)CC)NC(=O)[C@@H](CCCN)NC2=O)[C@@H](C)CC)CS1 (X1-LE[d(aIle)][dK][dOrn][dI][dF][dH][dD][dN]; lactam 4-C)
inactive: [1] | [2] | [3] | [4] | [5]

CN(C)CCC(O)(c1ccccc1)c1ccccc1Cl (stereo unspecified)
inactive: [6] | [4] | [5]

CO[C@H]1C[C@@H]2CC[C@@H](C)[C@@](O)(O2)C(=O)C(=O)N2CCCC[C@H]2C(=O)O[C@H]([C@H](C)C[C@@H]2CC[C@@H](O)[C@H](OC)C2)CC(=O)[C@H](C)C=C(C)[C@@H](O)[C@@H](OC)C(=O)[C@H](C)C[C@H](C)/C=C/C=CC=C1C
active: [1] 2.4 nM and 3 nM | [2] 2.7 nM and 2.4 nM | [3] 3.3 nM and 5.3 nM | [7] 10.7 µM and 26.8 µM | [5] 29.8 µM | [9] 21.1 µM and 23.7 µM
inactive: [4] | [8]
